Test results from PubChem BioAssay AID652053 (Broad Institute, 2013).
Hit rate of the full screen: of about 1,300 compounds, about 930 (72%) were called active.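 Rule for the calls: active = fitted curve reaches 40% activation signal increase at or below the top valid tested concentration in every replicate test; inconclusive = replicate tests disagree in their calls; inactive = all replicate tests inactive, including effects opposite the expected signal rise.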 So high a share suggests a set chosen from earlier hits. These entries were drawn from the full list. Entries with a potency or affinity are not part of this list.

assay: suppression of miR-122 activity, Renilla luciferase sensor – cell-based, Huh7 psiCHECK-miR122, cherry-pick, dose response (AID 652053); settings: Huh7 psiCHECK-miR122 Renilla luciferase reporter, 48 h; series mostly up to 35 µM; activation (miR-122 inhibition): at the top concentration

Activation (miR-122 inhibition), inactive:
COC(=O)C(CC(C)C)Oc1ccc2c(C)cc(=O)oc2c1 (stereo not drawn) 7.53%
CC(Oc1ccc(Cl)cc1)c1ccnn1S(=O)(=O)c1ccc(Cl)cc1 (stereo not drawn) 13.2%
COC(=O)c1ccccc1NC(=O)Cn1c(-c2nonc2N)nc2ccccc21 22.3%
C[C@H]1CN([C@@H](C)CO)C(=O)Cc2cc(NC(=O)Nc3cccc4ccccc34)ccc2O[C@@H]1CN(C)C(=O)Nc1cccc2ccccc12 5.36%
C[C@H]1CN([C@@H](C)CO)C(=O)Cc2cc(NC(=O)Nc3cccc4ccccc34)ccc2O[C@H]1CN(C)C(=O)Nc1cccc2ccccc12 -9%
C[C@@H]1CN([C@@H](C)CO)C(=O)Cc2cc(NC(=O)Nc3cccc4ccccc34)ccc2O[C@H]1CN(C)C(=O)Nc1cccc2ccccc12 -8.21%
C[C@H](CO)N1C[C@H](C)[C@@H](CN(C)C(=O)Nc2cccc3ccccc23)Oc2ccc(NC(=O)Nc3cccc4ccccc34)cc2CC1=O -5.3%
COc1ccc(NC(=O)Nc2cccc3c2O[C@H](CN(C)Cc2ccc4c(c2)OCO4)[C@@H](C)CN([C@@H](C)CO)C3=O)cc1 26.5%
FC(F)(F)c1nnc2c(Sc3ccccc3)nc3ccc(Cl)cc3n12 -26.1%
CCC1=NN(C(=O)c2ccccc2O)C(O)(c2ccccc2)C1 (stereo not drawn) 9.78%
CCC(=O)N1[C@H](CN(CC)C(=O)c2cccc(F)c2)[C@H](c2ccccc2)[C@@H]1CO -7.02%
COc1ccc(CNC(=O)C(c2ccc(C)o2)N(Cc2cccs2)C(=O)Cc2cccs2)cc1 (stereo not drawn) 14.8%
CC(C)Cc1nc2sc3c(=O)[nH]cnc3c2c2c1CCC2 -10.5%
Cc1ccc(S(=O)(=O)Nc2ccc(C(=O)NCc3ccccn3)cc2)cc1 19.8%
O=c1[nH]c(=O)c2[nH]c(=O)n(-c3ccccc3)c2[nH]1 -5.9%
CCS(=O)(=O)N1Cc2ccccc2CC1C(=O)NCC12CC3CC(CC(C3)C1)C2 (stereo not drawn) -10.2%
O=C(c1ccc(F)cc1)N1[C@H](CO)[C@@H]2c3ccccc3NC[C@@H]21 28.1%
CCn1nc(C(=O)Nc2ccc(S(=O)(=O)Nc3nccs3)cc2)c2ccccc2c1=O 13%
CCCNC(=O)N1[C@H](CO)[C@@H]2c3ccccc3N(C(=O)c3ccc(F)cc3)C[C@@H]21 2.61%
CC(C)NC(=O)N1[C@H](CO)[C@@H]2c3ccccc3N(C(=O)c3ccc(F)cc3)C[C@@H]21 -10.3%
CCN(C[C@@H]1[C@@H](c2ccccc2)[C@@H](CO)N1C(=O)COC)S(C)(=O)=O -10% [at 30 µM]
O=C(Nc1ccccc1)c1cc([N+](=O)[O-])ccc1NC1CCCCC1 -3.71%
Cc1cc(C)cc(NC(=O)C2CCN(c3nccs3)CC2)c1 5.7%
O=C(Nc1ccccc1Br)C1CCN(S(=O)(=O)c2cccs2)CC1 -12.6%
CN1C(=O)c2cc(NC(=O)Cc3cccs3)ccc2OC[C@@H]2O[C@@H](CC(=O)NCC3CCCCC3)CC[C@@H]21 -1.42%
CN1C(=O)c2cc(NC(=O)NC3CCCC3)ccc2OC[C@H]2O[C@@H](CC(=O)O)CC[C@H]21 -4.5%
Cc1ccc(CC(=O)N(Cc2ccccc2)c2ccccn2)cc1 20.7%
Cc1ccc(-c2nc(CSCC(=O)NCCN3CCN(Cc4ccccc4)CC3)c(C)o2)cc1 -18.4%
CCCc1cc(=O)oc2cc(OCc3nn[nH]n3)ccc12 2.65%
COc1ccccc1CNC(=O)C[C@@H]1CC[C@@H]2[C@H](COc3ccc(NS(=O)(=O)c4ccc(C)cc4)cc3C(=O)N2C)O1 -18.5%
COc1ccccc1CNC(=O)C[C@@H]1CC[C@@H]2[C@H](COc3ccc(NC(C)=O)cc3C(=O)N2C)O1 -2.8%
COc1ccccc1CNC(=O)C[C@H]1CC[C@@H]2[C@@H](COc3ccc(NC(C)=O)cc3C(=O)N2C)O1 -11.1%
COc1ccccc1CNC(=O)C[C@H]1CC[C@@H]2[C@H](COc3ccc(NS(=O)(=O)c4ccc(C)cc4)cc3C(=O)N2C)O1 -17.9%
COc1ccccc1CNC(=O)C[C@@H]1CC[C@H]2[C@@H](COc3ccc(NS(=O)(=O)c4ccc(C)cc4)cc3C(=O)N2C)O1 -6.29%
CCOCc1nnc(NS(C)(=O)=O)s1 -3.47%
CS(=O)(=O)N1N=C(c2ccc(Cl)cc2)CC1c1cccs1 (stereo not drawn) 20.8%
Cc1cccc(-c2nnc(-c3cccc4ccccc34)o2)c1 32.1%
c1ccc2c(c1)ccc1nnnn12 -9.49%
OC(COC(c1ccc(Cl)cc1)c1ccc(Cl)cc1)CN1CCCC1 (stereo not drawn) -20%
COc1ccccc1CNC(=O)C[C@H]1CC[C@@H]2[C@@H](COc3ccc(NC(=O)Nc4ccc(F)c(F)c4)cc3C(=O)N2C)O1 -27.2%
CC1CCCC(NC(=O)COC(=O)c2ccccc2NC(=O)c2ccco2)C1C (stereo not drawn) 6.27%
Nc1nonc1C(=O)N1CCCC1 -0.662%
COc1ccccc1N1CCN(C(=O)c2ccc(Cn3c(=O)[nH]c4ccsc4c3=O)cc2)CC1 13.5%
COc1ccccc1N1CCN(C2CC(=O)N(c3cccc(Cl)c3)C2=O)CC1 (stereo not drawn) 6.61%
CCOc1ccccc1N1CCN(C(=O)c2ccc3[nH]c(C)c(C)c3c2)CC1 16.6%
O=C(CN(C1CCCCC1)S(=O)(=O)c1ccc(Cl)cc1)NCc1cccnc1 24.2%
COC(=O)c1ccc(/C=N/OCC(=O)NC2CCCCCCC2)cc1 7.74%
Cc1ccc(C)c(NC(=O)CSc2nnc(CCNC(=O)OC(C)(C)C)o2)c1 6.18%
Cc1ccc2cc(-c3noc(C(C)(C)C)n3)c(=O)[nH]c2c1 -11.5%
CC(=O)c1cccc(NC(=O)NCc2cccs2)c1 31%
O=c1c[n+]([O-])c2ccccc2n1OCc1c(F)cccc1F 0.654%
COc1ccc(S(=O)(=O)N2N=C(C)Oc3ccccc3C2=O)cc1 15.6%
COc1ccc(-c2nc(SCc3ccccc3)n(S(C)(=O)=O)n2)cc1 -9.07%
COc1ccc(OCCCC(=O)NCCc2ccccc2)cc1 -2.51%
COc1ccc(NC(=O)CCN2C(=O)c3ccccc3C2=O)cc1 14.3%
CC(=O)Nc1nonc1-n1nnc(C(=O)NCc2ccccc2)c1C -10.2%
O=C(CN(Cc1cccs1)S(=O)(=O)c1ccc(S(=O)(=O)NC2CCCCC2)cc1)Nc1ccccc1 -3.3%
C=CCN=C1NN=C(c2ccc3c(c2)OCCO3)CS1 19.4%
